The full ranking holds about 35,000 sequences; the median of “fluorescence intensity (a.u.)” is about 10,000, and the highest 2% start at about 52,000. The list comes from a sample in which the highest values are over-represented; it also holds similar and randomly drawn sequences.

The target in the assay is T1, OsWOX13 (Oryza sativa, UniProt Q5QMM3 1-267).
T1 sequence: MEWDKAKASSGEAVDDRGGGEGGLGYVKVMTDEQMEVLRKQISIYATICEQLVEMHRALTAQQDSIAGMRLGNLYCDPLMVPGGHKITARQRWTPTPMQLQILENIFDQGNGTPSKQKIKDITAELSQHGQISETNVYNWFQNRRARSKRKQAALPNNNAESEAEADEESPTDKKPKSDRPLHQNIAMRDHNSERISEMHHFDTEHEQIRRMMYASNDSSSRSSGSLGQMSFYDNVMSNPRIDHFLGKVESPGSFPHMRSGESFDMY
Nature of the assay: protein-binding microarray (RPBM); PBS, 2% BSA, 51.3 ng/ul salmon testes DNA, 50 uM zinc acetate, 200 nM TF, 25 C, 1 h; high values mean tight binding. The following applies: protein: recombinant; tags: N-terminal polyhistidine and DsRed monomer fusion (pET32a); label: CyDye5-dUTP incorporated in the synthesized complementary strand; 3' TTTTT single-stranded linker to array surface; dsDNA, one strand shown. The gist of the method: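 The binding signal is fluorescence intensity per array feature (arbitrary units). Readings came from an Axon 4000B scanner after a washed, 2% BSA-blocked, double-stranded custom Agilent array had been incubated for 1 h at 25 °C with 200 nM protein and 50 µM zinc acetate. The protein was a Ni–NTA-purified transcription factor fused N-terminally to polyhistidine and DsRed, expressed in E. coli BL21-CodonPlus.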
Consider “TAAACCAATTACAATGATTATTTTCAACCGACCACCGATTCGGAGTCACCTAGTGCAG”, for which the binding signal is 23300 fluorescence intensity (a.u.).

For the sequence “CTTGATTAGAATGTTTAATAACTTGTATCCGTCATGCCTGCGGAGTCACCTAGTGCAG”, the binding signal was 60200 fluorescence intensity (a.u.).

On to “CATCGAACATCATGAATTTGATTGGCTTCTACTTTCACGACGGAGTCACCTAGTGCAG”, for which the binding signal was 17100 fluorescence intensity (a.u.).

In the case of “GACTAATTAATAATTAGTTAATTGACTAATCAGGATAATTCGGAGTCACCTAGTGCAG”, the binding signal is 46800 fluorescence intensity (a.u.).

Take “ATTGATGATTTAATGAAACTAATTTGATATTGTAGATGTTCGGAGTCACCTAGTGCAG”: the binding signal was 48300 fluorescence intensity (a.u.).

With “GAGCTATTGATTGATTGATTGCTGATCGCTTCCAGTTCCACGGAGTCACCTAGTGCAG”, the binding signal is 54700 fluorescence intensity (a.u.).

“AGGTGATCATGCAAGGTAGTCAACAGTGTACTGCTAGTTACGGAGTCACCTAGTGCAG”: the binding signal is 53800 fluorescence intensity (a.u.).

As for “TGTCACAGGTAAATCACTGCAATTAGCGAGTCATGGCTCACGGAGTCACCTAGTGCAG”, the binding signal is 8530 fluorescence intensity (a.u.).

In the case of “TGTAATTTAATTTTGCCTCCACATTTCCTGACTTTGGCCACGGAGTCACCTAGTGCAG”, the binding signal is 45700 fluorescence intensity (a.u.).

For “ATTGTATCTAATTATTGGCAACATGGAAATTAATCTCTTGCGGAGTCACCTAGTGCAG”, the binding signal was 9160 fluorescence intensity (a.u.).

On to “ACTGATTGATTTGGAAGGAGAGAAATACTATGTTGGGTTTCGGAGTCACCTAGTGCAG”, for which the binding signal was 63700 fluorescence intensity (a.u.).

Consider “TGGAGTGGTGATTTGCTCTCTCTTGAGTGTTGATTAGTGGCGGAGTCACCTAGTGCAG”, for which the binding signal was 9250 fluorescence intensity (a.u.).

As for “ATAATTGATTGCTTTTGATGATTTCACCCTTATTTTGCTGCGGAGTCACCTAGTGCAG”, the binding signal is 65100 fluorescence intensity (a.u.).

For “GTCAACTGGAAATTGAAATTCAGCCAAAATTAGTGATCAGCGGAGTCACCTAGTGCAG”, the binding signal was 4850 fluorescence intensity (a.u.).

In the case of “GATTTAATTTATTTTGGTAATGATTTGTGGATGATTTTGGCGGAGTCACCTAGTGCAG”, the binding signal was 31600 fluorescence intensity (a.u.).

As to “TCAAGCTGCTAATCAATTGATATCAACTATATTATGGAAACGGAGTCACCTAGTGCAG”, the binding signal is 14600 fluorescence intensity (a.u.).

Regarding “AACAATTGATTAGTACAAAATGGTACTTCCTCCGTTTCACCGGAGTCACCTAGTGCAG”, the binding signal was 56600 fluorescence intensity (a.u.).

For “TATTGATTTGATAAAACTAATTTAGCATTATAAATATTATCGGAGTCACCTAGTGCAG”, the binding signal is 21300 fluorescence intensity (a.u.).

Consider “AATTAATCAGCCAATCACAATCTCTCAAACTACACGGACTCGGAGTCACCTAGTGCAG”, for which the binding signal was 35500 fluorescence intensity (a.u.).

“TATACAATTATTTAAACAAAATTACCACTTTGCTACAACTCGGAGTCACCTAGTGCAG”: the binding signal was 8450 fluorescence intensity (a.u.).

Consider “TATATTTATTATTTGCAGTTAATTATGTTACAAATAATAACGGAGTCACCTAGTGCAG”, for which the binding signal was 4460 fluorescence intensity (a.u.).

As for “CTTTGTAGACTGACAGTGATAGTATTGTACTGCTATACGTCGGAGTCACCTAGTGCAG”, the binding signal was 9250 fluorescence intensity (a.u.).

For the sequence “TGATGATTTGATTTGATTTGATTCAATCTCCAAATCGATCCGGAGTCACCTAGTGCAG”, the binding signal is 65100 fluorescence intensity (a.u.).

In the case of “TCCACTCAATCTTCTGTTTCTATTTCCCCGTAATCGAAGCCGGAGTCACCTAGTGCAG”, the binding signal was 4630 fluorescence intensity (a.u.).

With “CTGTGATAATCTGTCTTCCTGTGATACCAGCACTGTTTCCCGGAGTCACCTAGTGCAG”, the binding signal was 3340 fluorescence intensity (a.u.).

Regarding “GTAGTGAATGGCTGCCTAATTTTGTGCATTAACCATGGTGCGGAGTCACCTAGTGCAG”, the binding signal is 5100 fluorescence intensity (a.u.).

In the case of “GTTCGTTCGTTCGTTGATTGATTGTGTTGAATTAATTGAGCGGAGTCACCTAGTGCAG”, the binding signal was 27600 fluorescence intensity (a.u.).

Regarding “AGCTAATAATTACTAATTACTAAGTAATACTTCCTCTGTTCGGAGTCACCTAGTGCAG”, the binding signal is 41700 fluorescence intensity (a.u.).

On to “ATAACTATTTAATTGACATGCAATAAATATAAATGGGTAGCGGAGTCACCTAGTGCAG”, for which the binding signal was 52600 fluorescence intensity (a.u.).

For “GGGAGAGGTGATGAGTGATTGGAGTAGAGGGGAGATGAGGCGGAGTCACCTAGTGCAG”, the binding signal is 12600 fluorescence intensity (a.u.).

Regarding “TTGCCAATTATGATTGGAGATTTACAAGTAGACTTCAATACGGAGTCACCTAGTGCAG”, the binding signal was 18500 fluorescence intensity (a.u.).

Regarding “TCAGCTTATTGACTTATATGATTTATAAGCCAATGGATTTCGGAGTCACCTAGTGCAG”, the binding signal is 11100 fluorescence intensity (a.u.).

For the sequence “CAATATTCTTTGACAGCTTCGATTGACATCTCACCTTATGCGGAGTCACCTAGTGCAG”, the binding signal is 9220 fluorescence intensity (a.u.).

For the sequence “TTGATTGGATAATTTTGTGGTTTGGGAAGAAATGGTGATGCGGAGTCACCTAGTGCAG”, the binding signal was 64000 fluorescence intensity (a.u.).

On to “TTAGTTTATACTCAATTAATCATTCGCTAATGGCTTACCTCGGAGTCACCTAGTGCAG”, for which the binding signal was 5920 fluorescence intensity (a.u.).

Regarding “GTGATTTTGTTAAACTTAGGCTGCTTGTTTCATCAATTGCCGGAGTCACCTAGTGCAG”, the binding signal is 3740 fluorescence intensity (a.u.).

In the case of “AACCCTGATTTCCGTGCTCAACGTTTGACCGTCCGTCTTGCGGAGTCACCTAGTGCAG”, the binding signal was 4670 fluorescence intensity (a.u.).

As for “TGAAATGTAATTGTGATTTTATCTTGAAATGATCCGATGGCGGAGTCACCTAGTGCAG”, the binding signal is 31400 fluorescence intensity (a.u.).

“AATTAATTGTCTGATCAGTGATCTTTATTAACTGTCGACGCGGAGTCACCTAGTGCAG”: the binding signal was 28400 fluorescence intensity (a.u.).

As to “AATTGTCCCTGATTGACACCTCTTACTTGACCCTTCTTTCCGGAGTCACCTAGTGCAG”, the binding signal is 42600 fluorescence intensity (a.u.).

Turning to “ATCAGCTGATTACCTCACTGCATCCGTATGATTCGACTTTCGGAGTCACCTAGTGCAG”, the binding signal is 7310 fluorescence intensity (a.u.).

Regarding “TGAATAATTGACAATTTAACCAGACCATTAATTAATTGTTCGGAGTCACCTAGTGCAG”, the binding signal was 62400 fluorescence intensity (a.u.).

Regarding “TTTTAAATTTAAAATAATTAAAACTCAATTAATAATTTGTCGGAGTCACCTAGTGCAG”, the binding signal is 31300 fluorescence intensity (a.u.).

Source of the values: article PMC7819943, “Rice protein-binding microarrays: a tool to detect cis-acting elements near promoter regions in rice”.
